# aSyn UTR inh – 5' untranslated region of α-synuclein, MLPCN primary screen; alpha-synuclein 5'UTR reporter, inhibitor activity; inhibition, % (tested at 7.5 µM); 300,000 tested, 0.82% active; in the data active = inhibition above about 60%;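 note: H4 neuroglioblastoma cells stably carrying SNCA 5'UTR luciferase fusion; 0% = DMSO wells and 100% = positive control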
# Mdm2 MdmX PPI – inhibitors of human Mdm2/MdmX interaction; inhibition, % at 8 µM; SaOS-2 split-luciferase Mdm2/MdmX complementation, luminescence; AID 485346; 330,000 tested, 3% active; O15151+Q00987;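 active = inhibition of at least 50% at 8 µM in the primary screen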
# Target sequence (O15151 whole entry, looked up): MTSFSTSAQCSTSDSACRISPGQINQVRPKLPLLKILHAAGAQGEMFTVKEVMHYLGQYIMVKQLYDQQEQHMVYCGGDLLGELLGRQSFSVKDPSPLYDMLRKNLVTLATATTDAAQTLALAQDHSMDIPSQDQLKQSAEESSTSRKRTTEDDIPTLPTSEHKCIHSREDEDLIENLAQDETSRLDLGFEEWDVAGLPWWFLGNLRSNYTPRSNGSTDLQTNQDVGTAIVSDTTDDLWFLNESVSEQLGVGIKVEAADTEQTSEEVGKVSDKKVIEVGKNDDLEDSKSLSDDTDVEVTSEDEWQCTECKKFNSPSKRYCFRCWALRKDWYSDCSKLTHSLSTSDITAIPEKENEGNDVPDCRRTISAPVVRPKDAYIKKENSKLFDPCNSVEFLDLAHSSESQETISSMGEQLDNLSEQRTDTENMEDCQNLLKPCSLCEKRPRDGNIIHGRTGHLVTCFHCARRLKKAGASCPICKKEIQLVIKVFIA
# Target sequence (Q00987 whole entry, looked up): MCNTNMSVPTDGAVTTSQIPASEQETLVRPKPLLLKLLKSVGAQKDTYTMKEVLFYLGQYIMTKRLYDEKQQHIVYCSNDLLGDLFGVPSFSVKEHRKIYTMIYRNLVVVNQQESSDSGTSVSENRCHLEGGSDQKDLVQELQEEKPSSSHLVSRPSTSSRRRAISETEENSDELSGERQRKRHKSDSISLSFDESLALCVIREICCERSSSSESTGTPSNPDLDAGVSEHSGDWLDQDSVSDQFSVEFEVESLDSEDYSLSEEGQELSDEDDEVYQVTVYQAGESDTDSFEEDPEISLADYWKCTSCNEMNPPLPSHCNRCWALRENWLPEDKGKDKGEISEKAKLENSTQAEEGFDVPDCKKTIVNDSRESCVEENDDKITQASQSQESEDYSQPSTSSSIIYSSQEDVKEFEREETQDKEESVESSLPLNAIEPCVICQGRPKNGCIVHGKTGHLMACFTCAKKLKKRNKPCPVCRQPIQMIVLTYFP
# CSC inhib – cancer stem cell inhibition. cancer stem cell-like cells viability, luminescence. inhibition, % at 7.5 µM. 300,000 tested, 1.1% active. AID 2717; in the data active = inhibition above about 75%; tested in HMLE shEcad cells
# A1 inh – inhibitors of the anti-apoptotic protein A1, read as caspase activation; MEF A1-2A-BIM cells, Caspase-Glo 3/7 luminescence, 3 h; percent of clofoctol response, vehicle zero; caspase activation, % (no concentration beside the values); 330,000 tested, 0.066% active;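 active = over half of replicate activation scores above 10%, or exactly half above 10 with the replicate mean above 10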
# Beta cell apopt – beta cell apoptosis inhibition | INS-1E cytokine-induced death, ATP luminescence, 48 h; percent of positive-control rescue, neutral wells zero | protection from apoptosis, % (test concentration not listed) | 300,000 tested, 0.8% active;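 active = Every replicate reaches about 75%, or at least half do and their mean reaches it too, limit read from the data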;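 note: 0% = cytokine-treated negative control wells and 100% = positive control rescue; higher means more ATP so stronger rescue from cytokine killing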
# Mdm2-MdmX conf – human Mdm2/MdmX binding inhibition, confirmed; shares compounds with Mdm2 MdmX PPI; luminescent assay; inhibition, % at 8 µM; 10,000 tested, 55% active; AID 489028; in the data active = inhibition above about 40%
# Full FLuc ctr – full-length luciferase inhibition in Mdm2/MdmX counter-screen | inhibition, % at 8 µM | SaOS-2 full-length luciferase counterscreen, luminescence | shares compounds with Mdm2 MdmX PPI | 6,200 tested, 77% active;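 active = mean inhibition at 8 µM reaching about 37%, which flags the compound as non-specific, limit read from the data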;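 note: p53-null SaOS-2 cells with luciferase driven by a doxycycline-inducible promoter; compound on cells about two nights before reading with doxycycline added after day one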
# Numbers without * were called inactive; ? = inconclusive; . = not tested or not shown. Shown are actives, neighbours in structure and some others; about 4.1% of the full set was active somewhere.
SMILES,aSyn UTR inh,Mdm2 MdmX PPI,CSC inhib,A1 inh,Beta cell apopt,Mdm2-MdmX conf,Full FLuc ctr
CCCCCCc1cc2cc(C(=O)Nc3ccccc3)c(=O)oc2cc1O,91.7*,96.6*,99.7*,0.0,112.3*,60.6*,57.2*
COc1ccccc1/C=C/C(=O)OCC(=O)N1CCc2ccccc21,.,7.1,.,1.3,-3.2,.,.
CCOc1cc(C2c3c(n[nH]c3C)C(=O)N2c2ccc(Br)cc2)ccc1O (stereo not given),-61.8,47.3,-10.2,1.8,-4.0,.,.
O=C(COC(=O)C1CCC1)NCCc1ccc(Cl)cc1Cl,-3.1,27.5,-4.0,-0.2,-13.7,.,.
O=C(Oc1ccc(F)cc1C(=O)/C=C/c1cccs1)c1cccc([N+](=O)[O-])c1,-87.1,54.9*,32.3,0.7,2.5,41.6*,48.3*
Cn1nnnc1Sc1ncnc2scc(-c3ccc(Cl)cc3)c12,.,100.3*,82.7*,1.9,-9.1,98.9*,52.2*
Cc1ccc(Nc2nnc(SCC(=O)NCC3CCCO3)s2)cc1C (stereo not given),.,3.6,-8.5,-5.3,3.2,.,.
O=C(NCc1ccccc1CN1CCCC1)c1ccc(Cl)c(S(=O)(=O)N2CCCC2)c1,.,14.1,.,.,.,.,.
CC(=O)n1cc(N(C(=O)CCl)c2ccccc2)c2ccccc21,106.3*,96.6*,23.4,1.9,-23.9,100.1*,51.5*
CCN(C[C@H]1N[C@@](CC)(C(=O)OC)[C@H]2C(=O)N(Cc3ccccc3)C(=O)[C@@H]12)S(=O)(=O)c1ccc(-c2ccccc2)cc1,.,80.3*,.,0.0,8.5,79.3*,34.0
O=C(N/N=C/c1cccc(Cl)c1)c1c(O)c2c([nH]c1=O)CCCC2,-99.9,68.8*,30.1,-6.9,6.0,-19.1,.
CCOC(=O)C1=C(COC(=O)C2CC(=O)N(c3ccccc3F)C2)NC(=O)NC1C (stereo not given),.,-27.0,-10.3,0.4,-3.7,.,.
CCN(C[C@H]1N[C@@](CC)(C(=O)OC)[C@H]2C(=O)N(Cc3ccccc3)C(=O)[C@@H]12)S(=O)(=O)c1ccc(C(C)(C)C)cc1,.,69.3*,.,-0.1,12.5,62.0*,52.0*
CC(C)OC(=O)c1cc2c(ccn2C)n1CC(=O)N(Cc1ccccc1)c1ccc(F)cc1,50.8,79.5*,25.7,0.4,34.2,55.7*,75.8*
CCOC(=O)c1cc2c(ccn2C)n1CC(=O)N(Cc1ccccc1)c1ccc(F)cc1,28.7,28.6,14.8,0.2,17.7,.,.
O=C(Nc1cnccn1)Nc1cccc(Cl)c1Cl,-22.3,76.7*,2.5,-0.3,7.1,68.0*,104.8*
CCN1C(=NCCc2ccc(Br)cc2)N[C@@H](c2ccccc2)[C@H](C(=O)OC)[C@H]1C,.,52.0*,25.6,2.0,0.5,14.0,.
COc1ccc(NC(=O)COC(=O)CCc2ccccc2)c(OC)c1,0.2,29.3,-2.5,1.0,-1.2,.,.
C=CCC[C@H](Cc1ccc(F)cc1)C(=O)OC[C@H](Cc1c[nH]c2ccccc12)NC(=O)[C@@H](CC=C)CC(=O)N(CCO)Cc1ccccc1,.,87.4*,68.0,-1.1,-6.8,19.8,.
COc1ccc(/C(N)=N/OC(=O)c2cccc([N+](=O)[O-])c2)cc1OC,-95.7,-1.5,-1.5,1.0,-6.1,.,.
Fc1ccc(NC(=S)NNc2ncc(C(F)(F)F)cc2Cl)c(F)c1,27.4,77.3*,25.1,-1.6,63.8,48.8*,66.8*
O=C(Nc1nnc(-c2ccccc2Cl)s1)c1ccccc1F,-172.7,86.3*,0.3,-2.4,0.2,-8.4,.
O=C(Cc1sc(-c2ccccc2Cl)nc1-c1ccccc1)Nc1ccc(F)cc1,-26.6,64.0*,-3.0,-0.9,1.3,23.9,.
Cc1cc2oc(=O)c(CC(=O)NCCCN(C)C)c(C)c2c2occ(C(C)(C)C)c12,?,94.0*,90.9*,-0.6,7.9,76.3*,41.1*
COC(=O)[C@]1(CC(C)C)N[C@H](c2ccc(-c3ccc(C(C)=O)cc3)cc2)[C@@H]2C(=O)N(C)C(=O)[C@@H]21,.,14.2,.,-0.7,-3.4,.,.
SMILES,aSyn UTR inh,Mdm2 MdmX PPI,CSC inhib,A1 inh,Beta cell apopt,Mdm2-MdmX conf,Full FLuc ctr
CCCCn1c(N)c(N(CCC(C)C)C(=O)C2CC(=O)N(c3ccccc3OCC)C2)c(=O)[nH]c1=O (stereo not given),-1.9,-7.7,-12.8,-0.1,.,.,.
COc1ccc(-c2csc(NC(=O)CSCc3c(C)noc3C)n2)c(OC)c1,7.6,16.0,-10.3,1.2,5.2,.,.
COc1cc(CNCCc2ccccc2)cc(Br)c1OCC(=O)Nc1ccccc1C,16.7,74.1*,.,0.5,7.3,37.7,72.2*
CN(C)CCNc1ccc(-c2nn(C)c(=O)c3ccccc23)cc1[N+](=O)[O-],-2.1,52.8*,6.7,0.6,-8.6,37.3,78.5*
FC(F)Oc1ccc(C2N=C(c3ccccc3)NO2)cc1 (stereo not given),-199.0,-130.2,-5.1,-1.0,-1.9,.,.
Cc1csc(SCC(=O)NCc2ccccc2)n1,27.9,-20.3,7.3,-0.6,-5.7,.,.
Cc1ccc(NC(CNS(=O)(=O)c2ccc(Cl)cc2)c2ccccc2)cc1 (stereo not given),40.0,52.1*,-1.0,0.1,8.9,19.6,.
CSc1ccccc1NC(=O)CSCc1ccc(C)cc1,-112.8,40.9,17.5,-0.1,-6.7,.,.
Cc1cccc(N2CCN(C(=O)C3CCC(=O)N(Cc4ccccc4F)C3)CC2)c1C (stereo not given),-2.6,2.8,21.2,-0.3,1.3,.,.
CCOc1ccc(S(=O)(=O)N2CCOCC2)cc1NC(=O)CSCc1ccc(C)cc1,.,51.9*,53.4,-0.7,14.2,55.5*,53.8*
Cc1ccc(-c2csc(NC(=O)c3ccc(C)o3)n2)cc1,-3.2,-12.5,.,-0.9,.,.,.
Cc1cc(NC(=O)CSc2nc3c(sc4ccccc43)c(=O)n2CCCN2CCOCC2)n[nH]1,-17.1,70.1*,58.2,-0.6,68.3,82.4*,125.3*
C=CCc1cccc(/C=N/NC(=O)C(C)Nc2cccc(C)c2)c1O (stereo not given),29.5,70.5*,51.9,0.3,22.2,55.6*,34.9
C#CCOCCOCCOCCNc1nc(N2CCN(C(=O)[C@H](CCC(=O)O)n3cc([C@@H](N)[C@H](C)CC)nn3)CC2)nc(N2CCN(C(=O)[C@H](CCC(=O)O)n3cc([C@@H](N)CC(N)=O)nn3)CC2)n1,.,-5.0,.,-0.1,-9.0,.,.
CC(C)(C)OC(=O)[C@H](Cc1ccccc1)NC(=O)c1nc[nH]c1C(=O)N[C@@H](Cc1ccccc1)C(=O)OC(C)(C)C,22.2,85.6*,-3.8,-1.0,30.6,13.3,.
COc1ccc(-c2csc3ncnc(Cl)c23)cc1,-26.4,28.1,2.7,0.2,-5.4,.,.
O=C(NNC(=O)c1cccc(S(=O)(=O)N2CCCCC2)c1)c1ccccc1,.,15.7,-10.7,-0.4,-1.2,.,.
NC(=S)NNc1ccnc2cc(Cl)ccc12,5.8,-2.7,-13.7,0.0,-10.1,.,.
O=C(c1ccc(F)cc1)c1cnc(Nc2ccccc2)s1,-161.4,-82.5,0.9,-0.7,3.7,.,.
C=CCc1cccc2cc(C(=O)N3CCN(C(=O)c4ccccc4)CC3)c(=O)oc12,0.1,29.6,.,-0.2,-3.3,.,.

# Compound activity: PubChem BioAssay, several laboratories
